Screening data (PubChem)
Rows were chosen to be rich in hits. Some 21% of all compounds tested hit in one or more screens of this group.
Pf growth 48h – P. falciparum growth inhibition at 48 hours (one generation); P. falciparum luciferase growth in erythrocytes, 48 h; Potency, µM (top dose mostly 28.7 µM), without a hit: top-dose activity change, negative = inhibition, hits mostly inhibitors; 310,000 tested, 5.9% active; AID 504832; further: potency means the concentration at half of the fitted maximal effect; on the % scale 0 is the no-effect control and ±100 the full control effect
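Here the parasites carry a stable luciferase gene and grow inside erythrocytes in Albumax-based RPMI medium with compound for one erythrocytic cycle. Activity is scored as loss of luminescent signal.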
Pf growth 96h – inhibits malaria parasite growth, 96 h. AID 504834. P. falciparum luciferase reporter growth, 96 h. 320,000 tested, 6.9% active. Potency, µM (highest dose often 28.7 µM), inactives show at the highest dose activity change, negative = inhibition, hits mostly inhibitors; further: potency means the concentration at half of the fitted maximal effect; on the % scale 0 is the no-effect control and ±100 the full control effect
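Readout is luminescence from an integrated firefly luciferase in P. falciparum. Red cells, 2% hematocrit and 0.05% parasitemia final, were cultured with compound through two parasite generations (96 hours) at 37 C, 5% CO2.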
NS1 inh – inhibitors of influenza NS1 protein function; Potency, µM (highest dose often 46.1 µM), for the others: top-dose activity, positive = more growth; 270,000 tested, 0.4% active; calls by dose curve; further: potency means the concentration at half of the fitted maximal effect; actives are rising curves; nearly all actives have a fitted effect of over 50% in size
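Read-out: OD600 growth recovery of NS1-expressing budding yeast. Cells grown overnight at 30C in -URA glucose medium, washed, resuspended and diluted 1:100 in 2% galactose assay medium, pH 6.0. Same strain lacking NS1 served as positive control.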
SARS PLP yeast – blocks SARS-CoV papain-like protease in a yeast assay. Potency, µM (titrated, usually from 32.9 µM), without a hit: at the highest dose activity, positive = growth rescue, hits mostly activators. AID 485353. S. cerevisiae expressing SARS-CoV PLpro, growth rescue. 330,000 tested, 0.19% active; calls by dose curve; further: potency means the concentration at half of the fitted maximal effect; 0% is about no effect; nearly all actives have a fitted effect of over 55% in size
Shiga toxin inh – inhibitors of Shiga toxin in Vero cells; AID 2315; inhibition, % at 38.7 µM; 290,000 tested, 9.2% active; Vero cells, Shiga toxin protein synthesis inhibition reporter; in the data active means inhibition mostly above about 28%, no sharp cut-off; inactive means mostly below about 43%; further: 0% is about no effect
CHX counter – counter-screen for Shiga toxin inhibitors: cycloheximide protein synthesis inhibition; max response, %; 300,000 tested, 12% active; cell reporter, cycloheximide protein synthesis inhibition counterscreen; in the data active means max response mostly above about 13%, no sharp cut-off; inactive means mostly below about 14%; further: read at 38.3 µM for the half of the compounds with a filed dose; 0% is about no effect
* marks the source's active call; other numbers are inactive results; [ ] = another dose, or the depositor's remark. Unless noted, the call rests on the fitted dose curve; in most records, active means well fitted inhibition curve with a large enough effect; inconclusive means small, poorly fitted or top-dose-only effect, or another doubt; inactive means no such curve, though single readings can be large or run the other way.

What do the screens show for `CC(C)c1ccc(S(=O)(=O)N2CCC(C(=O)NCc3ccco3)CC2)cc1`?
Pf growth 48h: 3.3µM*; Pf growth 96h: 2.6µM*; SARS PLP yeast: -2%

Results for CC(C)NCC(O)COC1C2CC3CC(C2)CC1C3 (stereo not drawn) ?
Pf growth 48h: 8.3µM*; Pf growth 96h: 4%; NS1 inh: 3%; SARS PLP yeast: 0%; Shiga toxin inh: -4; CHX counter: 1

Results for COC(=O)c1sc(SC)nc1N ?
Pf growth 48h: 13%; Pf growth 96h: 14%; NS1 inh: 3%; SARS PLP yeast: 2%; Shiga toxin inh: 34; CHX counter: 11

Results for Cc1cc(NC(=O)/C=C/c2ccc(F)cc2)n(-c2nc3ccccc3[nH]2)n1 ?
Pf growth 48h: inconclusive; Pf growth 96h: -50%; NS1 inh: 1%; SARS PLP yeast: -17%; Shiga toxin inh: 12; CHX counter: 9

How did COc1ccc(C2=NN(C(C#N)c3ccc(OC)c(OC)c3)C(c3ccccc3)C2)cc1 (stereo not drawn) do in these assays?
Pf growth 48h: 125%; NS1 inh: 12%; SARS PLP yeast: 23%; Shiga toxin inh: 113*; CHX counter: 43*

Results for CN1CCCN(C(c2ccccc2)c2ccc(Cl)cc2)CC1 (stereo not drawn) ?
Pf growth 48h: 13µM*; Pf growth 96h: 6.7µM*; NS1 inh: -4%; SARS PLP yeast: -12%; Shiga toxin inh: -17; CHX counter: -3

Results for Cc1cccc(-n2c(C)nc3cc(C(=O)NCc4ccc5c(c4)OCO5)ccc32)c1 ?
Pf growth 48h: 10%; Pf growth 96h: inconclusive; NS1 inh: -15%; SARS PLP yeast: -14%; Shiga toxin inh: -5; CHX counter: 5

What do the screens show for `CCOc1c(Br)cc(C(=O)N2CCCN(C)CC2)cc1OC`?
Pf growth 48h: 24%; Pf growth 96h: 23%; NS1 inh: 3%; SARS PLP yeast: -2%; Shiga toxin inh: -7; CHX counter: 10

Results for CCCCS(=O)(=O)Nc1ccc2c(c1)ncn2C1CCCCC1 ?
Pf growth 48h: -24%; NS1 inh: -8%; SARS PLP yeast: 2%; Shiga toxin inh: -14; CHX counter: 20

What do the screens show for `COC(=O)c1ccc2c(c1)C(=O)/C(=C/c1ccc(O)cc1)O2`?
Pf growth 48h: 60%; Pf growth 96h: 20%; NS1 inh: 3%; SARS PLP yeast: -2%; Shiga toxin inh: 65*; CHX counter: 20

Results for O=C(CSc1nc2cc([N+](=O)[O-])ccc2n1-c1ccccc1)NCc1ccc2c(c1)OCO2 ?
Pf growth 48h: -22%; Pf growth 96h: 10µM*; NS1 inh: 4µM*; SARS PLP yeast: 11%; Shiga toxin inh: 18; CHX counter: -1

How did COc1cc(/C=N/NC(=O)c2ccncc2)ccc1OC(=O)c1ccccc1Cl do in these assays?
Pf growth 48h: -6%; Pf growth 96h: 44%; NS1 inh: 4%; SARS PLP yeast: -1%; Shiga toxin inh: 19; CHX counter: -2

Results for CN(c1ccccc1)S(=O)(=O)c1ccc(C(=O)Nc2nnc(-c3ccco3)o2)cc1 ?
Pf growth 48h: inconclusive; Pf growth 96h: 7.4µM*; SARS PLP yeast: 12%; Shiga toxin inh: -4; CHX counter: -3

What do the screens show for `Cc1cc(=O)oc2c3c(cc(OCC(=O)NCc4ccco4)c12)OC(C)(C)CC3`?
Pf growth 48h: inconclusive; Pf growth 96h: 8.3µM*; NS1 inh: -22%; SARS PLP yeast: -8%; Shiga toxin inh: 33*; CHX counter: 30*

How did COC(=O)c1ccccc1NC(=S)NC(C)=O do in these assays?
Pf growth 48h: 16%; Pf growth 96h: 46%[1.15 µM]; NS1 inh: 3%; SARS PLP yeast: 0%; Shiga toxin inh: -4; CHX counter: -2

How did COc1cccc(C(CNC(=O)c2ccc(Cl)c(S(=O)(=O)N3CCCC3)c2)N(C)C)c1 (stereo not drawn) do in these assays?
SARS PLP yeast: -5%

Results for Cc1ccc(-c2[nH]ncc2CNCCc2cnn(-c3ccccc3)c2)cc1C ?
Pf growth 48h: 13µM*; Pf growth 96h: inconclusive; NS1 inh: 9%; SARS PLP yeast: -2%; Shiga toxin inh: -8; CHX counter: 1

How did Clc1ccc(OCc2cnc(Cl)s2)cc1 do in these assays?
Pf growth 48h: 40%; Pf growth 96h: 70%; NS1 inh: -9%; SARS PLP yeast: 1%; Shiga toxin inh: 49; CHX counter: 26*

How did CCN(C(=O)c1ccco1)c1nnc(-c2ccc(OC)cc2)s1 do in these assays?
Pf growth 48h: 261%; Pf growth 96h: 26%; NS1 inh: -4%; SARS PLP yeast: -1%; Shiga toxin inh: active; CHX counter: 30*

What do the screens show for `O=C(NC(=S)NCC1CCCO1)c1ccc(Br)o1` (stereo not drawn)?
Pf growth 48h: 76%; Pf growth 96h: -3%; NS1 inh: 2%; SARS PLP yeast: 0%; Shiga toxin inh: 67; CHX counter: 30*

Results for O=C(NCC(=O)N1CCN(C(=O)c2ccccc2)CC1)c1ccc(Cl)cc1Cl ?
Pf growth 48h: -21%; Pf growth 96h: -19%; SARS PLP yeast: 0%

How did O=C(c1ccc2nc(N3CCOCC3)sc2c1)N1CCC(Cc2ccccc2)CC1 do in these assays?
Pf growth 96h: inconclusive; NS1 inh: -112%; SARS PLP yeast: -8%; Shiga toxin inh: 12; CHX counter: 13

What do the screens show for `CC(C)(C)C(=O)/C=c1\[nH]c(=O)/c(=C\c2ccc(C#N)cc2)s1`?
Pf growth 96h: -104%; NS1 inh: -4%; SARS PLP yeast: -1%; Shiga toxin inh: -3; CHX counter: -3

Results for O=C(COC(=O)[C@@H]1CCCN1S(=O)(=O)c1ccccc1F)Nc1ccc(OC(F)F)cc1 ?
Pf growth 48h: -9%; Pf growth 96h: 14%; SARS PLP yeast: -5%; Shiga toxin inh: -8; CHX counter: -2

How did COc1ccc(CSc2nc(C)cc(=O)[nH]2)cc1 do in these assays?
Pf growth 48h: 0%; Pf growth 96h: 4.7µM*; NS1 inh: -6%; SARS PLP yeast: 6%; Shiga toxin inh: 23; CHX counter: 10

How did O=C(O)c1ccc(S(=O)(=O)N2CCCC2)cc1 do in these assays?
Pf growth 48h: -1%; Pf growth 96h: inconclusive; NS1 inh: 4%; SARS PLP yeast: 2%; Shiga toxin inh: -5; CHX counter: -2

How did CCCCCNc1nc2sc3c(c2c(=O)n1-c1cccc(Cl)c1)CCN(C)C3 do in these assays?
Pf growth 48h: 1.5µM*; Pf growth 96h: 0.17µM*; NS1 inh: 9%; SARS PLP yeast: 0%; Shiga toxin inh: -5; CHX counter: -2

Results for c1ccc2nc(SCc3cn4ccccc4n3)cnc2c1 ?
Pf growth 48h: 0%; Pf growth 96h: inconclusive; NS1 inh: -3%; SARS PLP yeast: 3%; Shiga toxin inh: 64*; CHX counter: 40*
